Assay [1] in a line: Caspase-3/7 induction in HepG2 cells by small molecules, qHTS assay (AID 1346978). Note: nearly all actives have a fitted effect of over 15% in size. A digest of the protocol: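 Wild-type HepG2 cells, 2,000/well, settled 5 hr at 37 C and 5% CO2, then compound-treated for 17 hr; caspase-3/7 activity read by luminescent Caspase-Glo 3/7 after 30 min at room temperature.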
In general terms: Quantitative high-throughput screening tests each substance at several concentrations.

The nature of assay [2]: Caspase-3/7 induction in CHO-K1 cells by small molecules, qHTS cell viability counter screen (AID 1346979). Note: nearly all actives have a fitted effect of over 35% in size. Note: potency is the fitted concentration of half-maximal effect. A digest of the protocol: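 Multiplexed with Caspase-Glo 3/7 in CHO-K1 cells, this counter screen added CellTiter-Fluor after 16hr of compound exposure and recorded fluorescence 1hr later.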
A short description of assay [3]: Caspase-3/7 induction in HepG2 cells by small molecules, qHTS cell viability counter screen (AID 1346981). Note: series mostly up to about 92 µM; nearly all actives have a fitted effect of over 30% in size. A digest of the protocol:
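Wild-type HepG2 cells (2,000/well) were allowed to settle for 5 hr at 37 C, 5% CO2, then dosed with compounds in DMSO by pin transfer. After 16 hr at 37 C, CellTiter-Fluor was added and fluorescence read 1 hr later.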

Assay [4] has as its target Cytochrome P450 2D6 (Homo sapiens) (UniProt P10635). The experiment in a line: Cytochrome P450 Family 2 Subfamily D Member 6 (CYP2D6) small molecule antagonists: luciferase reporter qHTS assay (AID 1671196). Note: nearly all actives have a fitted effect of over 50% in size. Note: potency is the fitted concentration of half-maximal effect. Summed up:
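CYP2D6 enzyme–substrate mix was held with compound for 10 min at room temperature, then NADPH regeneration solution was added and the reaction ran 1 h at room temperature. Luciferin product was detected by luminescence after 20 min with detection reagent.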
In general terms: In a reporter assay the amount or activity of a reporter protein is the signal.

Assay [5] deals with Cytochrome P450 2C19 (Homo sapiens) (UniProt P33261). The experiment in a line: Cytochrome P450 Family 2 Subfamily C Member 19 (CYP2C19) small molecule antagonists: luciferase reporter qHTS assay (AID 1671197). Note: nearly all actives have a fitted effect of over 65% in size. Note: potency is the fitted concentration of half-maximal effect. A digest of the protocol:
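Relative luminescence units recorded 20 min after the detection reagent stopped a 1 h, 37C CYP2C19 reaction on proluciferin substrate, which was started by NADPH regeneration following 10 min room-temperature compound preincubation; ketoconazole positive control.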

In assay [6] the target is Cytochrome P450 2C9 (Homo sapiens) (UniProt P11712). The experiment in a line: Cytochrome P450 Family 2 Subfamily C Member 9 (CYP2C9) small molecule antagonists: luciferase reporter qHTS assay (AID 1671198). Note: nearly all actives have a fitted effect of over 50% in size. Note: potency is the fitted concentration of half-maximal effect. Summed up: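 P450-Glo proluciferin substrate with CYP2C9 enzyme; 10 min RT preincubation, then NADPH regeneration 1 h at 37C; luciferin detection reagent 20 min RT, luminescence in relative luminescence units.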

The target in assay [7] is Voltage-gated inwardly rectifying potassium channel KCNH2 (Homo sapiens) (UniProt Q12809). The experiment in a line: Human Ether-a-go-go-Related Gene (hERG) channel small molecule antagonists: fluorescence cell-based qHTS assay (AID 1671200).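 Note: hERG-expressing U2OS cells given a thallium stimulus after FluxOR II dye loading; series mostly up to about 77 µM; nearly all actives have a fitted effect of over 50% in size.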 Summed up:
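Cell line hERG-U2OS; dye FluxOR II, 1 h RT dark; Tl+ stimulus; ex 480/em 540 nm, read each second for 2 min.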
On the technique in general: hERG is a cardiac potassium channel; its block is linked to QT prolongation.

Assay [8] addresses Cytochrome P450 3A4 (Homo sapiens) (UniProt P08684). As to the kind of experiment: Cytochrome P450 Family 3 Subfamily A Member 4 (CYP3A4) small molecule antagonists: luciferase reporter qHTS assay (AID 1671201). Note: nearly all actives have a fitted effect of over 50% in size. Note: potency is the fitted concentration of half-maximal effect. Summed up:
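Room-temperature assay throughout: 10 min compound–enzyme/substrate preincubation, 1 h reaction after NADPH regeneration solution, 20 min detection. Luciferin formed from proluciferin substrate is quantified by luminescence.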

The target in assay [9] is Nuclear receptor subfamily 1 group I member 2 (Homo sapiens) (UniProt O75469). The experiment in a line: Human pregnane X receptor (PXR) small molecule agonists, qHTS assay (AID 1346982). Note: nearly all actives have a fitted effect of over 35% in size. Note: potency is the fitted concentration of half-maximal effect. A digest of the protocol:
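PXR-Luc HepG2 cells (CYP3A4 promoter-driven luciferase) were seeded in medium with 5% charcoal-stripped FBS, left 5 hr at 37 C, then exposed to compounds in DMSO for 24 hr. Luminescence was read after ONE-Glo addition.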

For assay [10], the target named is Cytochrome P450 1A2 (Homo sapiens) (UniProt P05177). The experiment in a line: Cytochrome P450 Family 1 Subfamily A Member 2 (CYP1A2) small molecule antagonists: luciferase reporter qHTS assay (AID 1671199). Note: nearly all actives have a fitted effect of over 50% in size. Note: potency is the fitted concentration of half-maximal effect. A digest of the protocol: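 Human CYP1A2 activity measured with a P450-Glo proluciferin substrate; compounds in DMSO preincubated 10 min at room temperature with enzyme-substrate mix, then NADPH regeneration system added for 1 h. Luciferin detection reagent, 20 min, luminescence read.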

For assay [11], the target named is Nuclear receptor subfamily 1 group I member 2 (Homo sapiens) (UniProt O75469). The experiment in a line: CYP3A4 induction through human pregnane X receptor (PXR) by small molecules, qHTS assay (AID 1346984). Note: nearly all actives have a fitted effect of over 40% in size. Note: potency is the fitted concentration of half-maximal effect. A digest of the protocol: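 DPX-2 cells (HepG2 co-transfected with PXR and CYP3A4 promoter-luciferase) treated with compounds 24 h at 37C; luciferin-IPA CYP3A4 substrate 3uM final added for 3 h, then One-Glo; luminescence read. qHTS format.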

The target is the same in assay [12]. As to the kind of experiment: Human pregnane X receptor (PXR) activation by small molecules, qHTS assay (AID 1346985). Note: nearly all actives have a fitted effect of over 40% in size. A digest of the protocol: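 DPX-2 cells (HepG2 co-transfected with a PXR response element and a CYP3A4-promoter luciferase construct) were seeded at 2,000 per well, rested 5 hr at 37C, then exposed to DMSO-dissolved compounds for 24 hr. Activation was read as luciferase luminescence.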

Assay [13] can be described thus: Caspase-3/7 induction in CHO-K1 cells by small molecules, qHTS assay (AID 1346980). Note: nearly all actives have a fitted effect of over 15% in size. Summed up: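 Wild-type CHO-K1 cells exposed to compounds for 17hr at 37 C, 5% CO2. Caspase-3/7 activity then measured by Caspase-Glo 3/7 luminescence after 30min at room temperature.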
Assay [14] concerns the target Nuclear receptor subfamily 1 group I member 2 (Rattus norvegicus) (UniProt Q9R1A7). The experiment in a line: Rat pregnane X receptor (rPXR) activation by small molecules, qHTS assay (AID 1346983). Note: nearly all actives have a fitted effect of over 20% in size. Conditions: rPXR luciferase reporter cells, One-Glo luminescence, 24 h; max activation: hits give high values. Summed up:
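Cell-based rPXR activation assay: rPXR cells, 2,000 per well, rested 5hr at 37 C, then exposed to compounds in DMSO for 24 hr at 37 C. Luciferase activity read by One-Glo luminescence after 30 min at room temperature.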

The structures appear in SMILES notation. Unmarked numbers belong to inactive results. Inconclusive results are not listed. Active and inactive are the calls of the source. Calls come from the whole dose curve; as a rule, active = well fitted curve in the direction sought with a large enough effect in the repeat runs; inconclusive = weak or mixed curves; inactive = no such curve, though single readings can be large; an effect the other way counts as inactive or inconclusive.
% is set by controls: 0 for no effect and ±100 for the full control effect.

Sequence of Cytochrome P450 2D6 (Homo sapiens) (P10635 whole entry, looked up): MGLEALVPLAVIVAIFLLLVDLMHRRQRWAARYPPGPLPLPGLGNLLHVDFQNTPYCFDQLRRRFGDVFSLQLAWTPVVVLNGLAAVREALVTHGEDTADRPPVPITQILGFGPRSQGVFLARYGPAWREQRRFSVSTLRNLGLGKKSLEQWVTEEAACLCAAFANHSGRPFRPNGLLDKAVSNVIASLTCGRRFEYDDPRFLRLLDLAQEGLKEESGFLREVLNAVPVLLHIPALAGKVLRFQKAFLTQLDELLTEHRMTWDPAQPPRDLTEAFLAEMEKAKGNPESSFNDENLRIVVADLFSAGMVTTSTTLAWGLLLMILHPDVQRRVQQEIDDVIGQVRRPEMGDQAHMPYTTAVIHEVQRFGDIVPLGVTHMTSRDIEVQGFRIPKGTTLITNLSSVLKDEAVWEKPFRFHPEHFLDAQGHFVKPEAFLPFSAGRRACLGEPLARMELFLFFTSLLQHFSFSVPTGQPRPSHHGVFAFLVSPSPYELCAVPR
Sequence of Cytochrome P450 3A4 (Homo sapiens) (P08684 whole entry, looked up): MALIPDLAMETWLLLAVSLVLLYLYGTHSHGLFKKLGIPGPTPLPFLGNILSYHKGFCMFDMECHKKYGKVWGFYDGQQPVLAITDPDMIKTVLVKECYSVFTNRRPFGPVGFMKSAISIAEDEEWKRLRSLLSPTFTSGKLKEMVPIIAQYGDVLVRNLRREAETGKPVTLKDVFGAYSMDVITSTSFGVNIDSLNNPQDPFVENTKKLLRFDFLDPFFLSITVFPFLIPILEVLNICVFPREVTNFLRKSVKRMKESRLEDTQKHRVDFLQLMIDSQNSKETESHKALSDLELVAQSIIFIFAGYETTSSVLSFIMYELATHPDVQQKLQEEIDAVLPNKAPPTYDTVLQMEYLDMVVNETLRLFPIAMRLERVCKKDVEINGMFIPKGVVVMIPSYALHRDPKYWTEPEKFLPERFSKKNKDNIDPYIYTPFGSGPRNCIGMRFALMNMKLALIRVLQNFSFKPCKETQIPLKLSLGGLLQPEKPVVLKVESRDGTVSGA
Sequence of Cytochrome P450 2C19 (Homo sapiens) (P33261 whole entry, looked up): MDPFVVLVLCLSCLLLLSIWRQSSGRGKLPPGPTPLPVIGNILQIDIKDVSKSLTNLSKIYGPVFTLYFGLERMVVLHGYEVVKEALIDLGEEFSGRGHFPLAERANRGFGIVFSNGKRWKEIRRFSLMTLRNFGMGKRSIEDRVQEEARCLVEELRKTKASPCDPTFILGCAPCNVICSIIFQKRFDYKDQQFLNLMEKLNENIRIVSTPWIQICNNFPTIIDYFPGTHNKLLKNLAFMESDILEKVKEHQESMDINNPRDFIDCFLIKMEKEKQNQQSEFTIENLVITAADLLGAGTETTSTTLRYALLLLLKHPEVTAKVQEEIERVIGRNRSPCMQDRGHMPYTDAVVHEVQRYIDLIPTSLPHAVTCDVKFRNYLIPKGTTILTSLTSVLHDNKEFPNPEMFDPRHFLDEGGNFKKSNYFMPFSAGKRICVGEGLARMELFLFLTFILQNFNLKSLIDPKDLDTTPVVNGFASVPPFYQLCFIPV
Sequence of Cytochrome P450 2C9 (Homo sapiens) (P11712 whole entry, looked up): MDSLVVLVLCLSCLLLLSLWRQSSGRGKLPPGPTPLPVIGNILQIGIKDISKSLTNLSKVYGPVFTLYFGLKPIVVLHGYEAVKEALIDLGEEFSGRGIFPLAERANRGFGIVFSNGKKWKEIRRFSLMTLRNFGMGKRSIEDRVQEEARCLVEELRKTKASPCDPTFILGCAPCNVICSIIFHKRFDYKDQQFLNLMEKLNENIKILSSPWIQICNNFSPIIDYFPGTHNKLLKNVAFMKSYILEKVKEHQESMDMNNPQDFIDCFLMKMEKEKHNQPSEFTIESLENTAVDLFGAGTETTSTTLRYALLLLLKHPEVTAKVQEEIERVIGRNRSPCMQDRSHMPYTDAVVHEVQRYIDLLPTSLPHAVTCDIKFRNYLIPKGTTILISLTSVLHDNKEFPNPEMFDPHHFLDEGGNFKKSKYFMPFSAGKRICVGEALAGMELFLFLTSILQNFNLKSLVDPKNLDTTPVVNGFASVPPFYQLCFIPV
Sequence of Voltage-gated inwardly rectifying potassium channel KCNH2 (Homo sapiens) (Q12809 whole entry, looked up): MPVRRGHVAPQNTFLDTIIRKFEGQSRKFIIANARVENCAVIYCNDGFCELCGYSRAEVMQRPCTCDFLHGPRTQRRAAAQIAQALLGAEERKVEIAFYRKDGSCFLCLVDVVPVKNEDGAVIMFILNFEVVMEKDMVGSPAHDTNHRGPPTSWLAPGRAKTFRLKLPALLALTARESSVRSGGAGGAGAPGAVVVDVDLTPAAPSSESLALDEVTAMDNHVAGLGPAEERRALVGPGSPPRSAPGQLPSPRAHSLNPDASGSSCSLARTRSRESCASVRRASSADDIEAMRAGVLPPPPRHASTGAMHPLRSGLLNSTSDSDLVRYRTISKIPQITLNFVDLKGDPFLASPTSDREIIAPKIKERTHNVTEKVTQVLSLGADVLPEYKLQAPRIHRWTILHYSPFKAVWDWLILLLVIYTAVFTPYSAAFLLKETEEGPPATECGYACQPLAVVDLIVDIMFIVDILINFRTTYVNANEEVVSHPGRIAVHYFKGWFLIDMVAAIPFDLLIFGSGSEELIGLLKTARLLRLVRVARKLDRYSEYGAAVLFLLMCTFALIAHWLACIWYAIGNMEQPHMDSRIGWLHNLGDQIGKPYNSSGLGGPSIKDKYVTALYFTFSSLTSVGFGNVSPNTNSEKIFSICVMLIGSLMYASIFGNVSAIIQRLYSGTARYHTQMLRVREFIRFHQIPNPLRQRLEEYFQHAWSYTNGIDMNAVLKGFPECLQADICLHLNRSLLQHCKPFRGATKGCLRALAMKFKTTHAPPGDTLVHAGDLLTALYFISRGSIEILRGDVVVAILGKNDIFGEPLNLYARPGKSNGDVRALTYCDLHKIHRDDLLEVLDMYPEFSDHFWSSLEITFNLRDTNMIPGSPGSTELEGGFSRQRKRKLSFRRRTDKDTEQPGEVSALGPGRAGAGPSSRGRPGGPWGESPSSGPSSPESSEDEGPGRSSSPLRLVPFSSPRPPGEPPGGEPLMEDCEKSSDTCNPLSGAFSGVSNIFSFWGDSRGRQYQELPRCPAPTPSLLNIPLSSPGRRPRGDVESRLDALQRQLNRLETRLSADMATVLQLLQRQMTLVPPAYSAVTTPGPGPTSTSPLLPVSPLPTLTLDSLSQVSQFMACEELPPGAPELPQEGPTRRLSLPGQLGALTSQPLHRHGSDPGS
Sequence of Nuclear receptor subfamily 1 group I member 2 (Homo sapiens) (O75469 whole entry, looked up): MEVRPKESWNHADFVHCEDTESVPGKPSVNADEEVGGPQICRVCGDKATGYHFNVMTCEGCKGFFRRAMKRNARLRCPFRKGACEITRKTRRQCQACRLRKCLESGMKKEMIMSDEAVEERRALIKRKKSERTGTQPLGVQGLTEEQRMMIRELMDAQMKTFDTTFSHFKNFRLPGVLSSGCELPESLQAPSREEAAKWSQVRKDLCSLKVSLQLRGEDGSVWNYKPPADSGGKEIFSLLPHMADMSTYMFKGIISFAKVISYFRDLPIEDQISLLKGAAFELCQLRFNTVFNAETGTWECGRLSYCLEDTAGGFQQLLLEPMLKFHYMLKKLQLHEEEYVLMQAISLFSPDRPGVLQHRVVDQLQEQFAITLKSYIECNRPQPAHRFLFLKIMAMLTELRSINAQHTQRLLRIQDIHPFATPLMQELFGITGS
Sequence of Cytochrome P450 1A2 (Homo sapiens) (P05177 whole entry, looked up): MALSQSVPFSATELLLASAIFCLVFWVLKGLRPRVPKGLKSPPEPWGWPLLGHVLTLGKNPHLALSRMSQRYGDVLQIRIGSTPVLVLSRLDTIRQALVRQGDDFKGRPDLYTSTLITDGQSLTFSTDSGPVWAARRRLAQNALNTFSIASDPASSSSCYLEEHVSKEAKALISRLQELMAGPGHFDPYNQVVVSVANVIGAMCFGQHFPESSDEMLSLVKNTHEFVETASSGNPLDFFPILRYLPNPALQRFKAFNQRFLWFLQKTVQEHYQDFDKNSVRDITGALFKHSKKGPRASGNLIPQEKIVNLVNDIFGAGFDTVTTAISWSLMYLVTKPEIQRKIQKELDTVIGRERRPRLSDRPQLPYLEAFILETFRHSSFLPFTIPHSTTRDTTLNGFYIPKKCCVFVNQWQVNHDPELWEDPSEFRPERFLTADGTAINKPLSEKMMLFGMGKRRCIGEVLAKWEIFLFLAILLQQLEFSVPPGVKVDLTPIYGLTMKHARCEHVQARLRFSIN
Sequence of Nuclear receptor subfamily 1 group I member 2 (Rattus norvegicus) (Q9R1A7 whole entry, looked up): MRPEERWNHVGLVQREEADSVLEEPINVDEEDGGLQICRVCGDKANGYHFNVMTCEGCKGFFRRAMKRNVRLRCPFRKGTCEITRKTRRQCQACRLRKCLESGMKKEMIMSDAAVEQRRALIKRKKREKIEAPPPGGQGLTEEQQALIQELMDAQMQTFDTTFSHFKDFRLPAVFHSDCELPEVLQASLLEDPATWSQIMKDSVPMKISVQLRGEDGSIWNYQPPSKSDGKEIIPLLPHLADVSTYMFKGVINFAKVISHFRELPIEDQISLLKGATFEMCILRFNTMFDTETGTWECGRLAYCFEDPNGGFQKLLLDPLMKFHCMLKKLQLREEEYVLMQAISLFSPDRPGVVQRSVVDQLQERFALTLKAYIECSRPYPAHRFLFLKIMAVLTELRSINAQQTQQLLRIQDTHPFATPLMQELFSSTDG

Take `C[C@]12C(=O)OC(=O)[C@H]1[C@H]1C=C[C@@H]2C1`: the Potency result in assay [1], in assay [2], in assay [3], in [4], in assay [5] and in [6] was “inactive” in each case. In addition, the Potency result in assay [7] and in [8] was “inactive” throughout.

Turning to `CC1(O)CSC(C)(O)CS1` (stereo unspecified), the Potency entry in assay [1], in assay [2], in [3], in assay [9], in [4] and in [7] was “inactive” in each case. Also, the Potency in assay [10] was 39.9 µM (active).

In the case of `CCOC(=O)NCCC[Si](OCC)(OCC)OCC`, the Potency result in assay [1], in assay [2], in assay [3], in assay [9], in assay [4] and in [5] was “inactive” in each case. The Potency result in assay [6], in assay [10] and in assay [7] was “inactive” in each case. For the same compound, the Potency in assay [8] was 39.9 µM (active).

Regarding `Cc1ccc(C(C)C)cc1O`, the Potency result in assay [1], in assay [2], in [9], in [4] and in [7] was “inactive” throughout. In addition, the Potency in assay [5] was 1.78 µM (active); in assay [6], 15.9 µM (active); in [10], 22.4 µM (active).

Consider `CCOC(=O)CS`, for which the Potency result in assay [1], in [2], in [3], in assay [9], in assay [4] and in assay [7] was “inactive” throughout. Further, the Potency entry in assay [8] was “inactive”. The Potency in [5] was 82 µM (active); in [10] it was 65.1 µM (active).

Consider `CCc1nnc(NS(=O)(=O)c2ccc(N)cc2)s1`, for which the Potency entry in assay [1], in assay [2], in assay [3], in [9], in assay [11] and in assay [12] was “inactive” each time. The Potency result in assay [4], in [5], in assay [10] and in assay [7] was “inactive” each time.

Regarding `FC(F)(F)c1ccccc1`, the Potency entry in assay [1], in [2], in assay [3], in assay [9], in assay [4] and in [5] was “inactive” throughout. The Potency result in [6], in assay [10], in [7] and in assay [8] was “inactive” in each case.

Turning to `O=C(O)[C@@H](O)[C@H](O)[C@H](O)[C@@H](O)C(=O)O`, the Potency entry in assay [1], in assay [2], in assay [9], in [4], in assay [5] and in [6] was “inactive” each time. The Potency entry in assay [10], in assay [7] and in assay [8] was “inactive” each time.

In the case of `Cc1cccc(C)c1NC(=O)CN1CCCCCC1`, the Potency entry in assay [1], in assay [2], in assay [3], in [12], in assay [6] and in assay [10] was “inactive” in each case. For the same compound, the Potency result in [7] and in assay [8] was “inactive” throughout. Further, the results for the Potency in [9] and in assay [11] were 11.9 µM (active) and 14.1 µM (active), respectively.

For the compound `O=C1C=CC(=O)O1`, the Potency result in [1], in assay [2], in [5], in [6], in assay [10] and in assay [7] was “inactive” in each case. In addition, the Potency entry in assay [8] is “inactive”. For the same compound, in assay [13], the outcome was inactive.

Turning to `C=Cc1ccccc1`, the Potency result in assay [1], in assay [2], in [3], in assay [9], in assay [4] and in assay [5] was “inactive” each time. The Potency result in assay [6], in assay [10], in [7] and in [8] was “inactive” in each case.

For `CC/C=C\CCOC(=O)CCCCC`, the Potency result in [1], in [2], in [3], in [9], in [6] and in assay [7] was “inactive” each time. Besides, the Potency result in [8] is “inactive”.

`CC(Oc1c(Cl)cccc1Cl)C1=NCCN1` (stereo unspecified): the Potency result in [1], in assay [2], in [3] and in [7] was “inactive” each time. Besides, the Potency in [4] was 4.9 µM (active); in [10] it was 12.9 µM (active).

`Nc1ccc(Oc2ccc(N)c(N)c2)cc1`: the Potency result in assay [1] and in assay [7] was “inactive” throughout. In addition, the Potency was 61.1 µM (active) in [2]; 19.3 µM (active) in assay [9]; 5.64 µM (active) in [4]; 20 µM (active) in assay [5]; 6.33 µM (active) in [6]; 35.6 µM (active) in assay [10]. The Potency in assay [8] was 3.56 µM (active).

For `CC(C)C[C@H](NC(=O)OCC1c2ccccc2-c2ccccc21)C(=O)O`, the Potency entry in assay [1], in [2] and in assay [7] was “inactive” in each case. The result in [13] was inactive.

Take `Cc1c(-c2ccccc2)oc2c(C(=O)OCCN3CCCCC3)cccc2c1=O`: the Potency entry in assay [1], in assay [2], in [3], in assay [9], in assay [11] and in assay [12] was “inactive” each time. For the same compound, the Potency entry in assay [5] was “inactive”. The max activation in assay [14] was -3.87%.

Consider `CC/C=C\CCOC(=O)C(C)C`, for which the Potency entry in assay [1], in assay [2], in assay [3], in assay [9], in assay [4] and in [5] was “inactive” throughout. The Potency entry in [10] and in assay [7] was “inactive” in each case.

Turning to `CCCCCCCCCC#N`, the Potency entry in assay [1], in [2], in assay [3], in assay [5], in [6] and in [7] was “inactive” in each case. Also, the Potency entry in [8] was “inactive”.

With `CC(C)CC(=O)OCc1ccccc1`, the Potency entry in assay [1], in [2], in assay [3], in assay [4], in assay [5] and in assay [6] was “inactive” throughout. Also, the Potency result in assay [10], in assay [7] and in assay [8] was “inactive” in each case.

On to `C=CC(C)(O)CC/C=C(\C)CCC=C(C)C` (stereo unspecified), for which the Potency entry in assay [1], in assay [2], in [3], in [9], in [11] and in [12] was “inactive” in each case. For the same compound, the Potency is 17.8 µM (active) in [5], 31.7 µM (active) in [6] and 31.7 µM (active) in assay [10].

`OCc1ccccc1O`: the Potency entry in assay [1], in assay [2], in assay [3], in assay [9], in [11] and in assay [12] was “inactive” throughout. In addition, the Potency result in [4], in assay [5], in assay [6], in assay [10], in assay [7] and in assay [8] was “inactive” each time. In addition, the max activation in assay [14] is 11.7%.

`CC(C)CCCCCCc1ccc(OCCOCCO)cc1`: the Potency result in assay [1], in assay [2], in assay [3], in [4], in assay [5] and in assay [7] was “inactive” throughout. Besides, the Potency entry in [8] is “inactive”.

Regarding `NC(=O)Cc1cccc(C(=O)c2ccccc2)c1N`, the Potency result in assay [1], in [2], in assay [3], in assay [9], in assay [4] and in assay [6] was “inactive” each time. Besides, the Potency result in [7] and in assay [8] was “inactive” each time. Besides, the values for the Potency in [5] and in assay [10] were 34.7 µM (active) and 15.5 µM (active), respectively.

Values taken from PubChem BioAssay (Tox21).
